# Screening data: PubChem BioAssay, The Scripps Research Institute Molecular Screening Center
# hgDAF-12 ag: agonists of H. glycines DAF-12 nuclear receptor | actives 1.8% (n = 370,000) | activation, % at 6.8 µM | HEK293 GAL4-hgDAF12 UAS-luciferase reporter, agonist luminescence; normalized to butyrate control;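 active = activation above a cutoff set at the mean of all screened compounds plus 3 SD, cut at about 10% in these data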;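 also: 0% = DMSO wells and 100% = sodium butyrate wells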
# SMARCA2 activ: activators of SMARCA2 function | MG213 cells, MMTV-luciferase reporter, dexamethasone, overnight | activation, % at 9.1 µM | actives 1% (n = 370,000) | AID 652017; in the data active = activation above about 7.8%;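 also: 0% = vehicle wells and 100% = reference activator wells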
# DAX1 inh-1: inhibits human nuclear receptor DAX1; actives 0.99% (n = 340,000); AID 504766; HEK293 Gal4-DAX1 luciferase reporter, luminescence; P51843; inhibition, % at 6.75 µM;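 active = inhibition above the mean over all tested compounds plus 3 SD, cut at about 4.2% in these data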;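 also: 0% = DAX1-transfected cells with DMSO and 100% = empty-vector control cells with DMSO; inhibition shows as a rise in luminescence from relieved DAX1 repression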
# Target sequence (P51843 207-470 limits assumed): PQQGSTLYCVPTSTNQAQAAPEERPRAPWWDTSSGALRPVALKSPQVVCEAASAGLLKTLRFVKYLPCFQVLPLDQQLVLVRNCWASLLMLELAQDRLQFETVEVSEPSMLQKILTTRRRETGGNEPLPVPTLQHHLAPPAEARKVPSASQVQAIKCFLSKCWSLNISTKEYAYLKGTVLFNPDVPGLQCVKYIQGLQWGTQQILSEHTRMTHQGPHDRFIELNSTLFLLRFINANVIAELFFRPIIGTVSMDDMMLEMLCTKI
# ssDAF12 agonist: S. stercoralis DAF-12 activation, primary screen | HEK293 ssDAF-12/GRIP1 lit1-tk-luc reporter, luminescence; % of 3 µM dafachronic acid response | activation, % at 6.8 µM | actives 1% (n = 370,000);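 active = activation above the mean over all tested compounds plus 3 SD, cut at about 0.9% in these data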;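 also: 0% = DMSO-only wells and 100% = 3 µM delta7-dafachronic acid wells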
# hcDAF-12 act: activators of H. contortus DAF-12 nuclear receptor. HEK293 hcDAF-12 lit1-tk-luc reporter, luminescence; 0% DMSO, 100% Δ7-dafachronic acid. activation, % at 6.8 µM. actives 1.4% (n = 370,000). AID 652067;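 active = activation above the mean of all tested compounds plus 3 SD, cut at about 5.5% in these data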;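 also: 100% = response to 3 µM Δ7-dafachronic acid high control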
# DAX1 inh-2: inhibitors of DAX1 repression of SF-1 activated StAR promoter; HEK293T StAR-luciferase reporter, SF-1/DAX-1 repression relief; inhibition, % at 6.8 µM; actives 1.1% (n = 370,000);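 active = inhibition above the mean over all tested compounds plus 3 SD, cut at about 3.6% in these data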;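 also: 0% = DAX-1 cells with DMSO and 100% = cells lacking DAX-1 with DMSO; higher inhibition means more luminescence from relief of DAX-1 repression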
# SMARCA2 conf: confirmation of SMARCA2 (BRM) function activators; shares compounds with SMARCA2 activ; MG213 cells, MMTV-luciferase with dexamethasone, luminescence, overnight; MG213 cells expressing E1A, Rb sequestered; DMSO wells 0%, reference activator 100%; activation, % at 9.1 µM; actives 30% (n = 3,500); AID 652260;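 active = activation above its plate's cutoff, the mean activation of tested wells plus 3 SD, cut at about 7.9% in these data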
# VP16 Luc act: GAL4-VP16 reporter activation counter-screen | shares compounds with SMARCA2 activ | HEK293 GAL4-VP16 pG5luc reporter, luciferase luminescence; scaled: DMSO wells 0%, SAHA wells 100% | activation, % at 9.1 µM | actives 41% (n = 3,500) | AID 686939;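 active = activation above the solvent-only control well mean plus 3 SD, averaged across control plates, cut at about 5.2% in these data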
# LXR ag: LXR-beta agonism as hcDAF-12 counter-screen; shares compounds with hcDAF-12 act; HEK293 Gal4-LXR tk-luc reporter, luminescence, 24 h; normalized: DMSO 0%, positive control 100%; activation, % at 6.8 µM; 3,400 tested, under 10 active; AID 743027;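 active = mean percent activation of the reporter above a cutoff set as the average over tested compounds plus their standard deviation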
# hcDAF12 ag: confirmation of H. contortus DAF-12 agonists. shares compounds with hcDAF-12 act. HEK293 hcDAF-12 lit1-tk-luc reporter, luminescence; % of Δ7-dafachronic acid response. activation, % at 6.8 µM. actives 61% (n = 3,400);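 active = mean activation across triplicate tests above the threshold derived from the earlier primary screen, cut at about 5.5% in these data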;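 also: 0% = DMSO only wells and 100% = 3 µM Δ7-dafachronic acid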
# hgDAF12 ag: hgDAF-12 agonism, confirmation assay; actives 80% (n = 3,300); HEK293 GAL4-hgDAF12 luciferase reporter, agonist mode; percent of butyrate response; activation, % at 6.8 µM; shares compounds with hgDAF-12 ag; AID 743050;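 active = mean activation over triplicate wells above the hit cutoff derived from the earlier primary screen, cut at about 11% in these data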;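 also: 0% = DMSO low control and 100% = 2 mM sodium butyrate high control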
# LXRb DAF12 ctr: counter-screen for DAF-12 agonists: agonists of human LXR-beta. shares compounds with hgDAF-12 ag. 3,300 tested, under 10 active. HEK293 Gal4-LXR luciferase reporter, 24 h. activation, % at 6.8 µM;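 active = mean activation of the triplicate above a set limit carried over from the primary screen, none filed active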
# An asterisk follows results filed as active; x = no result given. Only some compounds are listed: those with a hit (about 4.8% of all), similar ones and a draw of the others.
SMILES,hgDAF-12 ag,SMARCA2 activ,DAX1 inh-1,ssDAF12 agonist,hcDAF-12 act,DAX1 inh-2,SMARCA2 conf,VP16 Luc act,hgDAF12 ag,LXRb DAF12 ctr,others
N/C(=N\OC(=O)c1cccs1)c1ccccc1,16*,18*,2,2.3*,7.4*,1,12*,6.8*,15*,1,LXR ag=1;hcDAF12 ag=3
N/C(=N\OC(=O)c1cccc(Cl)c1)c1ccncc1,6,3,0,0,1,1,x,x,x,x,
NC1=[N+](Cc2ccccc2)C[C@H]2C(=C3CCCC[C@H]3n3c(=O)n(-c4ccccc4)c(=O)n32)N1,0,-1,x,-1,-1,-2,x,x,x,x,
O=C(CSc1nnc(-c2ccc(O)cc2)o1)Nc1ccccc1,16*,8.6*,0,0,3,2,11*,8.1*,14*,1,
COCC1CCN(Cc2nc(-c3cccs3)no2)C1 (stereo unspecified),22*,13*,x,1,3,4,2,6.0*,10,0,
Cc1cc(C(=O)CN2CCCCC2)c(C)n1-c1ccc(F)cc1,5,5,2,-1,1,1,x,x,x,x,
CSc1ccc(/C=N/NC(=O)c2cccc(O)c2)cc1,15*,9.6*,-1,0,4,4.1*,6,14*,18*,1,
Cc1cc(C(=O)NC2CCCCC2)c(C)n1-c1ccc(F)cc1,14*,8.0*,0,-1,5.8*,3,5,11*,12*,1,
CCOC(=O)C1=NOC(C(C)=O)(C(=O)Nc2cc(C)cc(C)c2)C1 (stereo unspecified),0,-2,x,0,-1,0,x,x,x,x,
CCN(/C=N/c1sc2c(c1C#N)CCCCC2)CC,14*,8.0*,3,-1,6.1*,3,8.7*,7.7*,13*,1,
C=CCNc1nc(NCc2ccc(N(C)C)cc2)c2sc(-c3ccccc3)cc2n1,15*,10*,x,0,2,4.5*,11*,11*,10,0,
CCC(=O)Nc1ccc(Cl)cc1C(=O)c1ccc[nH]1,5,x,x,-1,3,x,x,x,x,x,
COC(=O)c1ccc(S(=O)(=O)N2CCC(NC(=O)Cc3cccc(C)c3)CC2)cc1,2,1,x,-1,-2,0,x,x,x,x,
O=C(Nc1cnc2ccccn2c1=O)c1ccc(Cl)cc1Cl,16*,9.0*,0,0,5,4.4*,6,3,5,0,
COc1ccc(OCc2ccc(/C=N\NC(=O)c3sccc3C)o2)cc1,14*,8.5*,1,-1,2,1,9.4*,2,4,0,
Cc1cc(/C(N)=N/OC(=O)c2ccccc2Cl)no1,14*,8.6*,x,1.2*,13*,3,12*,11*,17*,1,LXR ag=2;hcDAF12 ag=9.6*
COc1ccc(-c2cc(C(=O)c3c(N)n(C)c(=O)n(C)c3=O)c3ccccc3n2)cc1,14*,8.2*,2,1.7*,5,1,8.8*,7.3*,10*,0,
Cc1ccc2nc(-c3ccc(SCC(=O)Nc4ccc5c(c4)OCCO5)nc3)[nH]c2c1,20*,9.8*,2,0,5,3,3,19*,21*,1,
N/C(=N\OC(=O)c1ccco1)c1ccccn1,14*,12*,-1,0,2,3,7.9*,9.2*,7,0,
CN1CCc2c(c3ccccc3n2Cc2ccccc2)C1,2,-2,0,-1,2,1,-2,2,x,x,
CN1C(=O)c2cc(NC(=O)Nc3ccccc3)ccc2OC[C@H]2O[C@@H](CC(=O)NC3Cc4ccccc4C3)CC[C@@H]21,2,-1,x,-1,-2,0,x,x,x,x,
CCC/C(=C1/c2ccccc2C(=O)N1c1ccccc1)c1c(C)noc1C,4,-3,x,-1,-1,0,x,x,x,x,
Cc1c(C(=O)Nc2ccc3c(c2)OCO3)oc2ccccc12,18*,9.7*,1,2.8*,16*,2,0,11*,21*,1,LXR ag=1;hcDAF12 ag=16*
Cc1ccccc1-c1ccc2c(c1)[C@@H]1C[C@H](N(C)C(=O)c3ccco3)[C@H]([C@H](C)O)CN1CC2,-1,-1,x,-1,-1,-1,x,x,x,x,
CCN(CC)c1ccc(/C=N/NC(=O)c2ccoc2C)cc1,17*,11*,1,0,5,2,5,11*,19*,1,
SMILES,hgDAF-12 ag,SMARCA2 activ,DAX1 inh-1,ssDAF12 agonist,hcDAF-12 act,DAX1 inh-2,SMARCA2 conf,VP16 Luc act,hgDAF12 ag,LXRb DAF12 ctr,others
Cc1cccc(C)c1NC(=O)C1C(c2ccc3c(c2)OCO3)=Nc2ccccc2N1C(=O)c1ccccc1 (stereo unspecified),0,3,x,-1,0,1,x,x,x,x,
c1csc(-c2nc(-c3ccc(-c4ccon4)s3)no2)c1,17*,8.9*,3,1,5,2,6,9.7*,17*,1,
CC(=O)c1cc(-c2ccc3c(c2)OCO3)c(=O)n2c1CCC2,4,-1,x,0,2,1,x,x,x,x,
O=C(Cn1cnc2ccccc2c1=O)Nc1ccc2c(c1)OCCO2,17*,8.0*,4,0,5,3,6,12*,14*,1,
O=C(O)C(=O)/C(=C\c1ccc([N+](=O)[O-])cc1)c1ccc2ccccc2n1,22*,8.7*,2,1,5,3,3,11*,18*,1,
CC(C)(C)CC(=O)O/N=C(\N)c1ccccn1,14*,11*,0,0,6.3*,3,8.8*,2,13*,1,
